Measurements from article PMC4336329 (PLoS ONE, 2015).
About 14,000 (4.5%) of roughly 310,000 compounds showed an effect of 50% or more. The effect is printed as a negative number. This is one part of a sample in which strong results are shown more often than they occur.

target: human ether-à-go-go-related gene (hERG) potassium channel (human, UniProt Q12809); assay: primary screen, population patch clamp on CHO cells stably expressing hERG; higher = less effect of the substance
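Further: peak tail current of the secondary pulse compared with the same well before compound.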

human ether-à-go-go-related gene (hERG) potassium channel, sequence (Q12809 whole entry, looked up): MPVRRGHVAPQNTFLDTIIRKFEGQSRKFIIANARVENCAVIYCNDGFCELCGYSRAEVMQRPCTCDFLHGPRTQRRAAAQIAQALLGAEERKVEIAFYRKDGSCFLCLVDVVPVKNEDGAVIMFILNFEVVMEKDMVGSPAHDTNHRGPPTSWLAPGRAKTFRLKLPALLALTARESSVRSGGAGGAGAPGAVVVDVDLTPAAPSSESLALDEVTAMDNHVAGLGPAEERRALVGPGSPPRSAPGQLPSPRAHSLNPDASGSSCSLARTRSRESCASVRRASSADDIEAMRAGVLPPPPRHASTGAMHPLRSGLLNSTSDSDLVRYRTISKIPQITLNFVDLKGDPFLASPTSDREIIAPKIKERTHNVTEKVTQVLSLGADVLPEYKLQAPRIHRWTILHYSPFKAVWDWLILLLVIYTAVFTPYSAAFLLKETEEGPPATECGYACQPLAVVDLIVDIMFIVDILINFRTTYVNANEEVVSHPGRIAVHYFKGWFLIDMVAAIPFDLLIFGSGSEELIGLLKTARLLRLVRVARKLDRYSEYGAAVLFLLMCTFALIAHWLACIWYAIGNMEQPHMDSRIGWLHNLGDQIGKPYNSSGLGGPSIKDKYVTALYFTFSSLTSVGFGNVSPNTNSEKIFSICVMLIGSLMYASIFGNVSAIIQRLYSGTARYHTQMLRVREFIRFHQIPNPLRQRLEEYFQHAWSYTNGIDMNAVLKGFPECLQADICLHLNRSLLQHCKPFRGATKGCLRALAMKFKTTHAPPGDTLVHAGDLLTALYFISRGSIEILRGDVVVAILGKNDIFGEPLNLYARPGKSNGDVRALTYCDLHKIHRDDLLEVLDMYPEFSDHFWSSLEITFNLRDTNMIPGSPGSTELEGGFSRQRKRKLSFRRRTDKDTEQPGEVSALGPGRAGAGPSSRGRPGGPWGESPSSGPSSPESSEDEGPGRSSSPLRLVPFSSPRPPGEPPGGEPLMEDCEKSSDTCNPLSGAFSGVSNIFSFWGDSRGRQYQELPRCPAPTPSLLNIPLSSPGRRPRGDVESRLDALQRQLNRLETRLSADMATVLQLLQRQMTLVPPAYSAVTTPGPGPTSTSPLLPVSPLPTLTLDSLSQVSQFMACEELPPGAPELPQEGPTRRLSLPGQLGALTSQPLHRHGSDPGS

Structure (SMILES) | hERG current change (%, negative = inhibition) at 10uM
CC1=C(C(=O)OCc2ccccc2)C(c2ccc(C#N)cc2)NC(=O)N1CCCC(=O)O (centres unmarked) | 10.9%
CCOC(=O)c1c(NC(=O)CCc2ccc(CC)o2)sc(C)c1C | 1.97%
COc1ccc(-n2c(-c3ccc(Br)cc3)n[nH]c2=S)cc1 | 13.3%
Cn1cc(CN2CCCC(C(=O)c3nccn3C)C2)c(-c2cccc(Cl)c2)n1 (centres unmarked) | -31.1%
CCc1ccc(CN(C)C(=O)CCc2nnc(-c3ccc(-c4ccccc4)cc3)o2)nc1 | -65.1%
COC(=O)CN(C)C(=O)c1ccc(OC)c(OC2CCN(C(C)C)CC2)c1 | 13.1%
CCCn1nc2cc(C(=O)NCc3ccc(OC(F)(F)F)cc3)ccc2c1OCC | 14.3%
Cc1ccc(C(=O)NCCc2ccccc2)cc1 | -1.2%
CCOC(=O)c1sc2nc(CSc3ccccc3)[nH]c(=O)c2c1C | 3.8%
Cc1ccc(CCN2CC(C(=O)NCCCN3CCN(C)CC3)CC2=O)cc1 (centres unmarked) | -8.81%
O=C(NC1CCCN(Cc2ccc(Cl)cc2)C1)c1cccc(F)c1 (centres unmarked) | -61.3%
CC1CCCCN1C(=O)CSc1nnc(-c2ccco2)n1C (centres unmarked) | 4.88%
CC(C)c1ccc(/C=C2\SC(=S)N(CCC(=O)NCCCn3ccnc3)C2=O)cc1 | -17.3%
CCn1c(SCc2nc3ccccc3s2)nnc1-c1ccccc1 | -11%
COc1nnc(-c2ccc(N3CCOCC3)c(NC(=O)C3CCCCC3)c2)c2ccccc12 | -37.3%
CCN1C(=O)N[C@@H](c2ccccc2)C(C(=O)OC)=C1C | -1.67%
Fc1ccccc1NC(=S)NN(Cc1ccccc1)c1ccccc1 | -13.9%
COc1ccc(N2CCN(C(=O)c3cccn4c(=O)c5ccccc5nc34)CC2)cc1 | -60.1%
CCN(CC)S(=O)(=O)c1cc(NS(=O)(=O)c2cccc(Cl)c2Cl)ccc1C | -1.79%
O=C(CCC1N=C2c3ccccc3N=C(SCC(=O)NCc3ccco3)N2C1=O)NCc1ccco1 (centres unmarked) | 12.7%
O=C(CSc1nc(-c2ccccc2)cc(=O)[nH]1)N1CCOCC1 | 5.84%
COc1ccccc1N1CCN(Cc2ccc3c(c2)OCO3)CC1 | -20.1%

Structure (SMILES) | hERG current change (%, negative = inhibition) at 10uM
COc1ccc(C)cc1NC(=O)c1cc(S(=O)(=O)N2CCCCC2)ccc1N1CCOCC1 | -39.2%
CC(=O)c1ccc(N2CCN(C(=O)Nc3ccc(C)cc3)CC2)cc1 | -4.03%
OC(CN1CCN(c2ccccc2Cl)CC1)c1ccccc1 (centres unmarked) | -42.3%
Cn1c(O)c(/C=C2\C=NN=C2c2ccccc2)sc1=S | 0.793%
CC(C)CN(C(=O)COC(=O)c1ccc2c(c1)OCCO2)c1c(N)n(Cc2ccccc2)c(=O)[nH]c1=O | 5.66%
O=[N+]([O-])c1ccc(N2CCN(Cc3ccncc3)CC2)cc1 | -64.8%
O=C(/C=C\c1cccs1)N1CCN(Cc2ccc3c(c2)OCO3)CC1 | -57.8%
COc1ccc(CN2C(=O)c3cccnc3C2=O)cc1S(=O)(=O)N1CCOc2ccc(C)cc21 | -11.6%
COc1ccc(NC(=O)CSc2nc(SC)ns2)c(OC)c1 | 2.53%
COc1ccccc1CNc1cc(CSc2ccc(Cl)cc2)nc(C)n1 | -0.554%
Cc1ccc(C(=O)NCCN2CCCC2)cc1.Cl | -5.44%
CC(C)N(Cc1nnc(-c2ccccc2Br)o1)C(=O)c1cc(Cl)nc2ccccc12 | -24.9%
O=C(NNc1nc(-c2ccccc2)cs1)c1ccccc1 | 3.27%
O=C1CC(c2ccccc2)CC(=NCCO)/C1=C(\O)CCCN1C(=O)c2ccccc2C1=O (centres unmarked) | -71.9%
CN(C)C(=O)Oc1c(Cl)cc(Cl)c2ccccc12 | -36.2%
CCOc1ccccc1C(=O)Nc1cc(OC)ccc1OC | -3.8%
CCOC(=O)c1oc2ccccc2c1COC(=O)C(C)NC(=O)c1ccco1 (centres unmarked) | -16.5%
CN(C(=O)c1ccc(OC2CCN(CCc3ccccc3)CC2)cc1)C1CCOCC1 | -9.93%
COc1cccc(OCc2cc(C(=O)NC(C)c3cnn(C)c3C)no2)c1 (centres unmarked) | -2.65%
COc1ccc(C(=O)N2CCC(n3c(C)nc4cc(F)ccc43)CC2)cc1OC | -69%
O=C(C[n+]1ccc(C(=O)N/N=C/c2ccc(Cl)cc2Cl)cc1)c1ccccc1.[Br-] | -74.8%
Cc1cccn2c(=O)c3cc(C(=O)NC4CCCC4)c(=N)n(Cc4ccc(F)cc4)c3nc12 | -68.2%

Structure (SMILES) | hERG current change (%, negative = inhibition) at 10uM
COc1ccc2cc3cc(C(=O)NCCN4CCN(c5ccccc5F)CC4)oc3nc2c1 | -15.8%
CN(C)S(=O)(=O)Nc1cc(Cl)cc(Cl)c1 | -0.782%
Cc1ccc(C(=O)N/C(=C/c2ccc(-c3cccc([N+](=O)[O-])c3)o2)C(=O)NC(C)C)cc1 | -30.8%
COC(=O)Nc1ccc(S(=O)(=O)N2CCCCC2)cc1 | -4.21%
COCCNC(=O)CSCc1c(F)cccc1Cl | 3.73%
CCCCCn1c(SCC(=O)OC)nc2c1c(=O)[nH]c(=O)n2C | -60.7%
O=C(NCc1ccc(Cl)cc1)C(=O)NCC1OCCN1C(=O)c1cccs1 (centres unmarked) | -7.77%
COc1ccc(C)cc1S(=O)(=O)N(CC(=O)N1CCOCC1)c1cc(C)cc(C)c1 | -77.4%
O=C(CN1CCN(Cc2ccccc2)CC1)N/N=C/C=C/c1ccccc1[N+](=O)[O-] | -74.2%
COc1ccc(C(=O)Nc2c3c(nn2C(C)(C)C)CS(=O)(=O)C3)cc1OC | 13.1%
CCn1cnc2sc(C(=O)N(Cc3ccc(N(C)C)cc3)Cc3ccco3)c(C)c2c1=O | -22.2%
C=CCNC(=O)c1oc2ccc(S(=O)(=O)N3CCC4(CC3)OCCO4)cc2c1C | 0.761%
CCOc1ccccc1NC(=O)CSc1nnc(-c2ccccc2Cl)n1Cc1ccco1 | -32%
Cc1ccc(N(Cc2ccccc2)C(=O)c2cc(S(=O)(=O)N3CCOCC3)ccc2F)cc1 | -10.2%
Cc1ccc(C(=O)Nc2ccc(C)c(S(=O)(=O)Nc3ccccc3Cl)c2)s1 | -6.43%
CCN=C1SC(CC(=O)NCC)C(=O)N1CC (centres unmarked) | -12.5%
O=C(CSc1ccc(-c2ccc(Br)cc2)nn1)N1CCOCC1 | -18.7%
Cc1ccccc1-c1noc(-c2ccc(Cl)cc2)n1 | 25.1%
CCn1c(Cc2cccs2)nnc1SCC(=O)NC1CC1 | -1.49%
O=C(NC1CC1)C1CCN(c2ncnc3c2sc2cccc(F)c23)CC1 | -52%
Cc1ccc(S(=O)(=O)N2CCN(C(=O)c3ccccc3Cc3ccccc3)CC2)c(C)c1 | 4.42%
O=C(Nc1ccc([N+](=O)[O-])cc1)C1COc2ccccc2O1 (centres unmarked) | 0.793%

Structure (SMILES) | hERG current change (%, negative = inhibition) at 10uM
Cc1ccc(NC(=O)c2cc(S(=O)(=O)N3CCCCC3)ccc2N2CCOCC2)cc1F | -13.9%
COc1ccc(Cn2c(=S)[nH]c3cc(C(=O)NCCCN4CCOCC4)ccc3c2=O)cc1 | 24.1%
CC1CCN(C(=O)c2ccc(CSc3nc4ccncc4n3Cc3ccc(F)cc3)cc2)CC1 | -46%
CCc1cc2c(=O)n(CCCOC)c(SCC(=O)Nc3oc(C)c4c(C)n[nH]c(=O)c34)nc2s1 | -1.43%
CC(C)(C)c1ccc(C(=O)NNC(=S)NCC2CCCO2)cc1 (centres unmarked) | 14.4%
c1ccc2c(c1)Sc1ccccc1N2CC1CN2CCC1CC2 (centres unmarked) | -53.1%
CCOC(=O)C1CCCN(S(=O)(=O)c2ccc3c(c2)CC(C)N3C(=O)C2CC2)C1 (centres unmarked) | 9.65%
Cc1cc(C(=O)CN2C(=O)NC3(CCCCC3)C2=O)c(C)n1C | -10.3%
CSc1ncccc1C(=O)Nc1ccc(C)cn1 | 0.536%
Cc1ccc(C)c2c(N)c3c(nc12)CCCCC3.O=C(O)c1cncc(Br)c1 | -88.4%
O=C(CSc1nnc(-c2c[nH]c3ccccc23)n1-c1ccc(F)cc1)NCc1ccco1 | -22%
O=C(c1ccc(-c2ccc([N+](=O)[O-])cc2)o1)N1CCN(S(=O)(=O)c2cccs2)CC1 | -27.3%
CC(C)OCCCNC(=O)c1cc(Sc2ccc(F)cc2)nc2ccccc12 | -5.77%
CCN1CCN(CCNC(=O)C2CCN(Cc3nc(-c4ccc(Cl)cc4)oc3C)CC2)CC1 | 1.11%
Cc1cccc(N2C(=O)C(CC(=O)Nc3cccc(F)c3)N(CCc3ccncc3)C2=O)c1 (centres unmarked) | -43.6%
Cc1ccc(S(=O)(=O)Nc2cc(C(=O)NCCN(C)C)ccc2N2CCCC2)cc1 | -6.83%
CCN1CCCC1CNCc1cccc(OC)c1OCc1ccccc1.Cl (centres unmarked) | -26.9%
S=c1[nH]nc(-c2ccc(Cl)cc2Cl)n1-c1ccc2c(c1)OCCO2 | 6.46%
CC(C)(C)NC(=O)CN1C(=O)/C(=C/c2ccccc2)SC1=S | 10%
COc1ccc(OCCCC(=O)Nc2nncs2)cc1 | 0.955%
